PNC assembly inh: High Content Assay for Compounds that inhibit the Assembly of the Perinucleolar Compartment. PC3M PTB-GFP, PNC prevalence imaging, 16 h; active compounds read low. activity change (PNC), negative = inhibition, % at 10 µM. 3.1% of 140,000 active;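 active = readout at or below -70, meaning at least 70% loss of cells showing the perinucleolar compartment, a nuclear body marking cancer cells; inconclusive = readout between -30 and a set limit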;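 also: plate controls were DMSO wells for no effect and camptothecin positive control wells for full effect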
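Compounds are pinned in duplicate onto adhered PC3M cells stably expressing GFP-tagged PTB and incubated 16 h at 37 C. Cells are then fixed, nuclei stained with Hoechst, and PNC-positive cells counted.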
HPGD inh: qHTS Assay for Inhibitors of HPGD (15-Hydroxyprostaglandin Dehydrogenase); purified HPGD, NADH fluorescence kinetic, PGE2 substrate; Potency, µM, for inactives: top-dose activity change, negative = inhibition, most hits filed as inhibitors; 4.3% of 150,000 active; AID 894, 2007; also: potency is read from the fitted curve at half-maximal effect
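NADH formation kinetics: reaction with 30 uM PGE2 and 1 mM NAD+ (final), 20 nM enzyme, Tris-HCl pH 8 with Tween 20, after 15 min compound preincubation at room temperature. Fluorescence change, last versus first of five reads.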
ALDH1A1 block: qHTS Assay for Inhibitors of Aldehyde Dehydrogenase 1 (ALDH1A1); Aldehyde dehydrogenase 1A1 (Homo sapiens), P00352; Purified ALDH1A1, NADH fluorescence, propionaldehyde substrate; Potency, µM (titrated, usually from 75.3 µM), for the others: at the highest dose activity, negative = inhibition, hits mostly inhibitors; 7.3% of 220,000 active; AID 1030, 2008;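 also: potency is read from the fitted curve at half-maximal effect; plate controls were no enzyme wells and a reference inhibitor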
Target sequence (P00352 whole entry, looked up): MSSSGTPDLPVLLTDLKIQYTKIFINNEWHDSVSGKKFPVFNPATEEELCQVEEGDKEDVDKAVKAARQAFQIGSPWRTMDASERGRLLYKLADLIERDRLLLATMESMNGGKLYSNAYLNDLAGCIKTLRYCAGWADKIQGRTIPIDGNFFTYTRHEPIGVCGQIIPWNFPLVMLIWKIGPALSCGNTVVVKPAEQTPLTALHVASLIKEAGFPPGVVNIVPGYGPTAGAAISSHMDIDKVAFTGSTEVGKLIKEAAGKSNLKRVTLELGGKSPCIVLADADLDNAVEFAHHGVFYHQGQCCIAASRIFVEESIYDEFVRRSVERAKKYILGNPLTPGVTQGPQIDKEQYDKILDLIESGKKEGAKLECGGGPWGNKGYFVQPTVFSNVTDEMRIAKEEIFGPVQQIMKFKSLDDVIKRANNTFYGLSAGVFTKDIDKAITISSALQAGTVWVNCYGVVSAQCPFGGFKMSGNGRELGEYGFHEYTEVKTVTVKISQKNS
* = called active by the depositor; [ ] = remark or other dose. Compounds with a hit are over-represented: about 11% of the library has one in this group of screens. Unless noted, calls follow the shape of the dose curve; as a rule, active = well fitted inhibition curve with a large enough effect (not every such curve was filed as active); inconclusive = small, poorly fitted or top-dose-only effect, or another doubt; inactive = no such curve, though single readings can be large or run the other way. Unless noted, % is scaled to controls: 0 for no effect and ±100 for the full control effect.

For Cc1ccc(C(C)NC(=O)c2c(C)noc2C)cc1C (centres undefined) the results were PNC assembly inh -10.9, HPGD inh -5.6% and ALDH1A1 block -3.5%.
For O=C1N=C(N2CCOCC2)S/C1=C\c1ccc(OS(=O)(=O)c2ccccc2)cc1 the results were ALDH1A1 block 28.2µM*.
Screening CCN(CC)C(=O)C1CCCN(c2ccc([N+](=O)[O-])cc2/C=N/NC(=O)c2ccccc2)C1 (centres undefined) returned PNC assembly inh 7.2, HPGD inh -11.0% and ALDH1A1 block 28.2µM*.
`COc1ccccc1CNC(=O)c1ccc(S(=O)(=O)N2CCCC2)cc1` gave PNC assembly inh -27.8 and ALDH1A1 block inconclusive.
For CC1=C(C(=O)OC(C)C)C(c2coc3ccccc3c2=O)C2=C(CCCC2=O)N1 (centres undefined) the results were PNC assembly inh -81.5*, HPGD inh -0.3% and ALDH1A1 block 7.5%.
`O=C(CC(c1ccccc1)c1cc(Br)ccc1O)N1CCCC1` (centres undefined) gave ALDH1A1 block -13.6%.
Screening COc1ccccc1NC(=O)c1ccc2c(c1)nnn2C returned ALDH1A1 block 13.3%.
O=C(/C=C/c1ccccc1Cl)c1cccnc1 was read as PNC assembly inh 5.2, HPGD inh 28.2µM* and ALDH1A1 block 14.1µM*.
`CCN(CC(=O)Nc1ccc2c(c1)OCCO2)S(=O)(=O)c1ccc(C)cc1` gave PNC assembly inh inconclusive, HPGD inh -15.1% and ALDH1A1 block -2.2%.
`Cn1c(-n2c(CCN3C(=O)c4ccccc4C3=O)nc3ccccc3c2=O)nc2ccccc21` gave PNC assembly inh 5.8, HPGD inh -3.8% and ALDH1A1 block inconclusive.
`Cc1cc(C(F)(F)F)nc(SCC(=O)Nc2ccccc2)n1` gave PNC assembly inh 21.0, HPGD inh -25.6% and ALDH1A1 block -6.3%.
For C[C@@H]1C[C@H]2[C@H]3C[C@@H](F)C4=CC(=O)C=C[C@]4(C)[C@@]3(Cl)[C@@H](O)C[C@@]2(C)[C@@H]1C(=O)COC(=O)C(C)(C)C the results were HPGD inh -11.8% and ALDH1A1 block 11.2%[20.9 µM].
